Test results taken from PubChem BioAssay (NCI).
About 83,000 compounds went through this panel and 20% of them were active in at least one assay; those are over-represented in the sample as a whole.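 96-well plates, one dose, 48 hours. Percent growth reported; active if below 10.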 Values without a mark were called inactive. Calls of active or inactive are those of the source.

How the values were obtained:
Assay in all cases: NCI-60 one-dose screen, 48 h (100 = growth as untreated, 0 = no growth, -100 = all killed)
Conditions in all cases: 10 µM unless noted
SK-MEL-2 melanoma = tested on: SK-MEL-2 melanoma
EKVX NSCLC = tested on: EKVX NSCLC
SN12C renal = tested on: SN12C renal
UO-31 renal = tested on: UO-31 renal
TK-10 renal = tested on: TK-10 renal
ACHN renal = tested on: ACHN renal
CAKI-1 renal = tested on: CAKI-1 renal
A498 renal = tested on: A498 renal
CCRF-CEM leukemia = tested on: CCRF-CEM leukemia
MOLT-4 leukemia = tested on: MOLT-4 leukemia

| Compound | growth (SK-MEL-2 melanoma) | growth (EKVX NSCLC) | growth (SN12C renal) | growth (UO-31 renal) | growth (TK-10 renal) | growth (ACHN renal) | growth (CAKI-1 renal) | growth (A498 renal) | growth (CCRF-CEM leukemia) | growth (MOLT-4 leukemia) |
| --- | --- | --- | --- | --- | --- | --- | --- | --- | --- | --- |
| Cc1cccc(Cl)c1NC(=O)c1ccc2nc(NC(=O)NCCN(C)C)sc2c1 | 103% | 104% | 92% | 90.1% | 111% | 92.9% | 95.1% | 90.7% | 79.4% | 80.2% |
| CCn1c(SCC(=O)c2ccc(Br)cc2)nnc1-c1ccncc1 | 104% | 102% | 107% | 91.4% | 116% | 109% | 95.6% | 91.1% | 108% | 101% |
| COCCNC(=O)c1ccc(-c2nc3ccc4[nH]ncc4c3c3c2CCCC3)cc1 | 40.2% | 45.7% | 33% | 8.86% (active) | 38.9% | 14.9% | -4.05% (active) | -9.26% (active) | 18.1% | 17.8% |
| N#C/C(=C\c1ccc2ccccc2c1)c1cc2ccccc2[nH]1 | 43.5% | 55.3% | 49.8% | 49% | 75.6% | 50.4% | 38.1% | 33.7% | 18.5% | 29% |
| C/C(=N/O)c1ccc(F)cc1 | 7.9% (active) | 105% | 81.4% | 80.8% | 92.8% | -10.4% (active) | 61% | 111% | 87.2% | 77.7% |
| COC(=O)CCC(=O)C(=O)OC | -34.9% [10 mM] (active) | 23.7% [10 mM] | 0.923% [10 mM] (active) | -9.29% [10 mM] (active) | -8.5% [10 mM] (active) | 6.94% [10 mM] (active) | 10.2% [10 mM] | -72.8% [10 mM] (active) | -7.36% [10 mM] (active) | -11.4% [10 mM] (active) |
| CC(C)N1CCN(Cc2ccc3c(NNC(=O)c4ccccc4)nc4cc(F)ccc4n23)CC1 | 59.6% | 18.1% | 17.3% | 8.43% (active) | 36.2% | 10.8% | 12.5% | -15.8% (active) | 10.8% | 11.7% |
| CC1(C)CCC(S(=O)(=O)c2ccc3c(c2)/C(=N\O)c2cc(S(=O)(=O)N4CCC(O)(c5cccc(C(F)(F)F)c5)CC4)ccc2-3)CC1 | -90.2% (active) | -33.4% (active) | 3.73% (active) | 45.6% | -35.7% (active) | -13.3% (active) | -37.7% (active) | -51.5% (active) | -58.4% (active) | -69.2% (active) |
| CN(Cc1ccc(C(F)(F)F)cc1)CC(O)C(=O)Nc1ccc(Cl)cc1 (stereo not given) | -48.1% (active) | 12.6% | -67.6% (active) | 12.6% | 24.3% | -3.15% (active) | -59.6% (active) | -4.42% (active) | -27.4% (active) | -20.9% (active) |
| COc1ccc(-c2nnc(-c3ccc4c(c3)nc(-c3ccncc3)n4C3CCCCC3)o2)cc1 | 77.3% | 64% | 83.8% | 38.3% | 75% | 89.2% | 89.7% | 73.9% | 55.5% | 44.3% |
| O=C1Nc2ccccc2/C1=C\c1nc(-c2ccccc2)n2ccccc12 | 94.2% | 74.1% | 96.2% | 79.8% | 84.2% | 71.1% | 76.5% | 119% | 84.1% | 88.1% |
| C=CCn1cc(-c2nc3ccccc3s2)c2cc(-c3ccc4c5c(cccc35)C(=O)N(N)C4=O)ccc21 | 102% | 82.1% | 92.1% | 61.3% | 152% | 92% | 75.1% | 106% | 104% | 96.5% |
| O=C(Cn1cc(CN2C(=O)c3ccccc3S2(=O)=O)nn1)Nc1nc2ccccc2s1 | 95.3% | 105% | 105% | 69.1% | 97.5% | 90.5% | 89.6% | 108% | 113% | 115% |
| CN(C)c1ccc(/C=C/C(=O)c2ccc(-n3cc(CN4CCN(c5cc6c(cc5F)c(=O)c(C(=O)O)cn6C5CC5)CC4)nn3)cc2)cc1 | 89% | 87.6% | 8.77% (active) | 62.8% | 85.1% | 88.5% | 36.9% | 61.1% | 20% | 31.8% |
| OCCOCCN(Cc1ccccn1)Cc1cc(I)cc(I)c1O | 87.1% | 87.7% | 89.8% | 42.9% | 58.9% | 41.2% | 23.7% | 89.9% | 81.9% | 86.2% |
| CN[C@]12CC3(C=CC(=O)C=C3)O[C@@]1(Cc1ccc(OC)cc1)N(C)C(=O)N2 | 70.7% | 96% | 4.44% (active) | 48.7% | 24.1% | -86.3% (active) | 16% | 97% | 6.3% (active) | 28% |
| Cn1cc(-c2nonc2-c2c[nH]c3ccc(Br)cc23)c2cc(Br)ccc21 | 73.9% | 33.5% | 66.9% | 24.4% | 39.6% | 14.3% | 24% | 28% | 34.4% | 25.1% |
| CN1CCN(Cc2ccc(NC(=O)c3cncc(C#Cc4cnc(N)c5ccccc45)c3)cc2C(F)(F)F)CC1 | -81.6% (active) | -96.3% (active) | -90.7% (active) | -89.7% (active) | -90% (active) | -100% (active) | -92.1% (active) | -87% (active) | -6.38% (active) | 2.94% (active) |
| O=[N+]([O-])/C(=C/C=C/c1ccccc1)c1ccccc1 | 86.5% | 92.7% | 66.5% | -44.4% (active) | 91.1% | 10.6% | 51.2% | 50.4% | 36.5% | 34.4% |
| Cc1ccccc1NC(=O)c1sc2nc(C)c(C(=O)/C=C/c3ccccc3)cc2c1N | 34.8% | 59.6% | 3.45% (active) | 19.7% | 11.7% | 33.3% | 25.5% | 29.3% | 8.43% (active) | 17.4% |
| CC(=O)OCc1nc(C#N)c(N(C)C)o1 | 88.8% | 90.6% | 97.7% | 89.9% | 84.1% | 98% | 92.7% | 84.7% | 88.2% | 97.1% |
| CCOC(=O)c1c(C)nc2c(c1N)CC(=O)N2Cc1cc(F)cc(Cl)c1 | 118% | 85.3% | 93.2% | 84.6% | 92.1% | 88.2% | 75.8% | 76.7% | 95.2% | 95.9% |
| O=C(Nc1ccc(NC(=O)c2cc(=O)[nH]c3ccccc23)cc1)Nc1cccc(C(F)(F)F)c1 | 92.5% | 66.8% | 54.2% | 71% | 134% | 95% | 71.5% | 100% | 70.2% | 79.6% |
| CCOC(=O)c1nc(Nc2ccc(NC(=O)Nc3ccc(F)cc3)cc2)c2ccccc2n1 | 103% | 97.4% | 99.4% | 81% | 120% | 102% | 91.1% | 62% | 109% | 98.5% |
| COc1ccc(/C=N/NC(=O)CCN2c3ccccc3Sc3ccccc32)cc1 | 95.6% | 79.7% | 88.1% | 66.5% | 111% | 86.6% | 41.5% | 55.7% | 82.7% | 97.8% |
| CCN(CC)CCNC(=O)c1cn2ncnc(Oc3ccc(NC(=O)Nc4ccc(Cl)c(C(F)(F)F)c4)c(F)c3)c2c1C | -36.9% (active) | 24.5% | 62.5% | -53% (active) | 27.8% | -44.5% (active) | 39.6% | 21.1% | 4.8% (active) | -20.8% (active) |
